The record followed here is PubChem BioAssay AID1851 (National Center for Advancing Translational Sciences (NCATS), 2009).

In all, about 16,000 compounds went through this assay and about 4,000 (25%) were called active. Roughly 26% stayed inconclusive and do not appear here. The list is a sample of the results. Values without a mark were called inactive. Calls come from the whole dose curve; as a rule, active = well fitted curve in the direction sought with a large enough effect; inconclusive = small, poorly fitted or top-dose-only effect, or effect the other way; inactive = no such curve, though single readings can be large or run the other way.

Usually AC50 stands for the midpoint of the concentration-response curve, whichever way the signal moves.
% is set by controls: 0 for no effect and ±100 for the full control effect.

Sequence of Cytochrome P450 2C9 (Homo sapiens) (P11712 whole entry, looked up): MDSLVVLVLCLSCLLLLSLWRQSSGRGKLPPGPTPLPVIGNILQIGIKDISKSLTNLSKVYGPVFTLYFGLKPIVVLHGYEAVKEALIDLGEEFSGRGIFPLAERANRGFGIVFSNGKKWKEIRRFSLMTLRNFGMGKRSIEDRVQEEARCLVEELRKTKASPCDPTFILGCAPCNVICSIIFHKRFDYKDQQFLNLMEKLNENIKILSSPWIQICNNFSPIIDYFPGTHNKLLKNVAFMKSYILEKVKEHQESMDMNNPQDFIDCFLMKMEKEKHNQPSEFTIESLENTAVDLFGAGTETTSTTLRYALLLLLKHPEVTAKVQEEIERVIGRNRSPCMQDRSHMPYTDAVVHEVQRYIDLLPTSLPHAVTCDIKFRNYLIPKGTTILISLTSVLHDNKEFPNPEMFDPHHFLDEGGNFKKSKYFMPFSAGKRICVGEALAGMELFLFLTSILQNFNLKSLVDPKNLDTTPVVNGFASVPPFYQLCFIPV

This experiment addresses Cytochrome P450 2C9 (Homo sapiens) (UniProt P11712). Briefly: Cytochrome panel assay with activity outcomes. Conditions: recombinant CYP, pro-luciferin dealkylation, luminescence, p450-cyp2c9; series mostly up to 57.1 µM; activity, negative = inhibition: at the top concentration.
As for `CC(=O)OC[C@@H]1O[C@@H](O/N=C2/C[C@@H](O)[C@@H](O)[C@@H]3[C@@H]4C(=O)N(c5cccc(Oc6ccccc6)c5)C(=O)[C@H]4CC[C@@H]23)[C@H](OC(C)=O)[C@H](OC(C)=O)[C@@H]1OC(C)=O`, the activity, negative = inhibition is 20.1% [at 11.4 µM].

Consider `O=C(c1ccco1)N1CCC2(CCCN(C(c3ccccc3)c3ccccc3)C2)CC1`, for which the AC50 was 12.6 µM (active).

`Cc1nc2cnc(N3CCN(C)CC3)nc2n(Cc2cccs2)c1=O`: the “activity, negative = inhibition” value was 10.7%.

Turning to `CCOC(=O)C(C(=O)NCc1ccc(C)cc1)c1ncc(C(F)(F)F)cc1Cl` (stereo not given), the “activity, negative = inhibition” value was 10.8%.

Take `Cn1c(=O)c(-c2ccc(Cl)cc2)nc2cnc(Oc3cccc(Cl)c3)nc21`: the “activity, negative = inhibition” value is 18.4%.

Take `COc1ccccc1-c1nccc(NC2CCNCC2)n1`: the activity, negative = inhibition is 3.9% [at 2.29 µM].

Consider `COc1c(O)cc2c(c1O)[C@@H]1O[C@@H](CO)[C@@H](O)[C@@H](O)[C@@H]1OC2=O`, for which the activity, negative = inhibition is -0.188% [at 25.6 µM].

In the case of `Cc1ccc(C(=O)COC(=O)CNC(=O)C(c2ccccc2)c2ccccc2)cc1[N+](=O)[O-]`, the AC50 result is “inactive”.

`O=C(O)c1cc([N+](=O)[O-])ccc1NCCCc1ccccc1`: the AC50 was 0.501 µM (active).

`CC(C)CN(Cc1c(O)ccc2c3c(c(=O)oc12)CCC3)CC(C)C`: the AC50 was 28.2 µM (active).

As to `Cc1nc2cnc(N(C)C)nc2n(CCc2ccccc2)c1=O`, the AC50 was 12.6 µM (active).

Turning to `CC1(C)CC(=O)C2=C(C1)N(Cc1ccccc1)C(=O)C2(O)C(F)(F)F` (stereo not given), the AC50 entry is “inactive”.

In the case of `CC1=NN(c2ccc(F)cc2)C(=O)C1C(c1cccc(O)c1)c1c(C)[nH]n(-c2ccc(F)cc2)c1=O` (stereo not given), the concentration at half-maximal activity (AC50) is 4.47 µM (active).

For `Cc1ccc(OCC(=O)NNC(=O)CCc2ccccc2)cc1`, the “activity, negative = inhibition” value was -12.1%.

With `C[N+]1(C)CCO[C@](O)(c2ccccc2)C1`, the activity, negative = inhibition is 3.31% [at 11.4 µM].

As for `Cc1cc(C=O)c(C)n1-c1ccc(NC2CCCC2)c([N+](=O)[O-])c1`, the “activity, negative = inhibition” value was -36.3%.

Regarding `CCn1c(=O)[nH]c2ccccc2c1=O`, the “activity, negative = inhibition” value is 17.7%.

In the case of `COC(=O)[C@@]1(Cc2ccc(F)cc2)[C@H]2c3cc(C(=O)N4CCCC4)n(Cc4ccc(OC(F)(F)F)cc4)c3C[C@H]2CN1C(=O)c1ccccc1`, the AC50 was 6.31 µM (active).

Take `Cc1ccc(-c2nc3ccccc3s2)cc1NC(=S)NC(=O)c1ccccc1`: the AC50 was 3.55 µM (active).

Take `CC(C)(C)NS(=O)(=O)c1ccc(NC(=O)NC2CCCCC2)cc1`: the AC50 is 20 µM (active).

`C/C=C\C1=C(CO)C(=O)C2O[C@]2(CC=C(C)C)C1=O` (stereo not given in full): the activity, negative = inhibition is 9.54% [at 11.4 µM].

Regarding `COc1ccc(-n2c(=O)c(-c3ccccc3)nc3cnc(N4CCNCC4)nc32)cc1`, the “activity, negative = inhibition” value was 1.05%.

Turning to `Cc1ccc(SCCCn2cnc3ccccc3c2=O)cc1`, the AC50 was 12.6 µM (active).

For `COc1cccc(C2=NOC(C(=O)NCc3ccccc3)C2)c1` (stereo not given), the “activity, negative = inhibition” value was 15.8%.

For the compound `CC1CCCN(C(=O)c2sc3cc([N+](=O)[O-])ccc3c2Cl)C1` (stereo not given), the “activity, negative = inhibition” value was -13.6%.
